Compounds with a hit are over-represented: about 3.5% of the library has one in this group of screens.
GPR151 ag: activators of human GPR151, primary screen, cell-based, PathHunter beta-arrestin, luminescence. G-protein coupled receptor 151 (Homo sapiens), Q8TDV0. PathHunter beta-arrestin GPR151 cells. activation, % at 11.2 µM. 650,000 compounds, 1% hits. AID 1508602, 2020; in the data active = activation above about 4.9%;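 also: 0% = median of compound wells and 100% = cells with positive control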
MITF primary: MITF inhibitors, primary screen, biochemical, AlphaScreen, human | AlphaScreen MITF homodimerization, bead proximity signal | inhibition, % at 2.6 µM | 650,000 compounds, 0.91% hits | AID 1259374, 2018; in the data active = inhibition above about 50%;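 also: 0% = vehicle wells with protein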
Target sequence (O75030 whole entry, looked up): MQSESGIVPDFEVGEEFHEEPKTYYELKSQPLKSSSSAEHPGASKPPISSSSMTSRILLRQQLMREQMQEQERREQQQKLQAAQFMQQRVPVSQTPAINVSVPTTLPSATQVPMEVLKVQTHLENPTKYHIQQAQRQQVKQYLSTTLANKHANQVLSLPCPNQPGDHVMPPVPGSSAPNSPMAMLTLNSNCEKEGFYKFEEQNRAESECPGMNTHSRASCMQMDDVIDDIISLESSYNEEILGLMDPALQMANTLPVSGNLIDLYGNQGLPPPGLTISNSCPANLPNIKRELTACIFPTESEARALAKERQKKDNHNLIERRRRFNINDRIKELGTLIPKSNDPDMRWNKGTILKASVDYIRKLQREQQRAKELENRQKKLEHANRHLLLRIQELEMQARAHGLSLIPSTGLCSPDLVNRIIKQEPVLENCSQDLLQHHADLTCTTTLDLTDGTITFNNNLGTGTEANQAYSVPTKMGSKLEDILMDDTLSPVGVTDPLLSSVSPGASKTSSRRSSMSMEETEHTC
FBW7 activator: FBW7 E3 ligase activators, primary screen, biochemical, AlphaScreen, human; normalized activity (activation), % at 26.1 µM; 650,000 compounds, 0.13% hits; AlphaScreen FBW7–phospho-cyclin E peptide binding, activator screen; in the data active = normalized activity above about 1.9%;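 also: purified mutant Fbw7 with reduced substrate affinity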
TEAD-YAP inh: TEAD-YAP interaction inhibition, primary screen, TEAD-YAP interaction inhibitor project, luminescence, HEK-TIYL cells. inhibition, % at 9.12 µM. AID 1259422, 2018. TEAD-Gal4/YAP UAS-luciferase luminescence. 640,000 compounds, 1.4% hits; in the data active = inhibition above about 32%;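 also: 0% = median of test compound wells and 100% = reference inhibitor wells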
GPR151 conf act: GPR151 activators, triplicate retest, confirmation, cell-based, PathHunter beta-arrestin, luminescence. shares compounds with GPR151 ag. activation, % at 11.2 µM. 6,700 tested, under 10 active. AID 1508609, 2020. GPR151 PathHunter beta-arrestin cells, 90 min; % of EA-reagent control over plate median;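 active = mean percent activation across replicates above the confirmation screen cutoff of 4.91%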
GPR119 ag: GPR119 activators in beta-arrestin cells, counter-screen for GPR151 activator project, cell-based, PathHunter beta-arrestin, luminescence, triplicate; shares compounds with GPR151 ag; 90 min; 0 = compound-well median, 100 = enzyme-acceptor control; activation, % at 11.2 µM; 6,700 compounds, 0.3% hits; AID 1508611, 2020;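 active = mean percent activation in the counterscreen above 29.09%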;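 also: counterscreen on off-target GPR119 to flag nonselective hits from the GPR151 activator screen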
* = called active by the depositor; . = not tested or not shown; ! = a repeat was not active.

SMILES	GPR151 ag	MITF primary	FBW7 activator	TEAD-YAP inh	GPR151 conf act	GPR119 ag
Cc1cccc(-n2cc(-c3ccccc3)c3c(NCCCO)ncnc32)c1	-0.5	6.0	-0.3	-8.7	.	.
CC(=O)Nc1ccc2oc(-c3ccncc3)nc2c1	5.1*	0.7	0.0	-22.5	0.1	-0.6
O=C(c1ccc(-n2cnnn2)cc1)N1CCCc2ccccc21	5.0*	-10.1	-0.2	-0.2	0.3	-8.1
N#CCCC1(CCC#N)S(=O)(=O)CC(c2ccccc2)CS1(=O)=O	1.1	6.8	0.0	-1.3	.	.
Cc1cn2c3c(=O)n(CC(N)=O)c(=O)n(C)c3nc2n1-c1ccc(Cl)cc1	5.7*	5.0	0.0	2.7	-0.5	-3.7
CCN1C(=O)NC(c2ccc([N+](=O)[O-])cc2)C(C(=O)OCCOc2ccccc2)=C1C (stereo not drawn)	0.4	9.1	0.0	1.0	.	.
Cc1ccccc1OC1=NS(=O)(=O)c2cc([N+](=O)[O-])ccc21	8.6*	10.8	0.1	9.1	-0.5	-7.9
O=C(O)c1ccc(Cn2c(SCc3cc(=O)n4cc(Br)ccc4n3)nc3ccsc3c2=O)cc1	7.3*	5.3	0.0	-17.8	0.7	16.0
C[C@@H](O)[C@@H]1NC(=O)[C@@H]2C[C@H](NC(=O)Nc3cccc(C(F)(F)F)c3)CN2C1=O	0.6	0.6	0.1	-7.1	.	.
CCCOc1ccc(NC(=O)CC2C(=O)N(CC)C(=S)N2CCc2ccccc2)cc1 (stereo not drawn)	0.0	-6.3	0.0	-1.7	.	.
CCCCn1c(C)nc2c(sc3nc4c(cc32)COC(C)(C)C4)c1=O	9.0*	19.6	0.1	-34.1	1.0	1.4
O=C(NC(=S)NC1CCS(=O)(=O)C1)c1ccccc1Br (stereo not drawn)	-1.4	-6.8	0.1	6.4	.	.
c1ccc(N2CCCCC2)c(Nc2nc3ccccc3n3nnnc23)c1	6.0*	-3.4	-0.1	8.2	-0.2	-1.4
CCOc1ccc(/C(O)=C2\C(=O)C(=O)N(c3nc(C)c(C(=O)OC)s3)C2c2ccc(C)cc2)cc1C (stereo not drawn)	5.0*	6.7	-0.1	-2.3	-0.6	0.2
COc1cccc(-n2c(-c3ccc(F)cc3)n[nH]c2=S)c1	-0.5	-19.1	-0.2	-15.7	.	.
COC(=O)CC[C@H]1CN(Cc2ccc(OC)cc2)CC[C@H]1N1CCN(C)CC1	2.0	-21.7	0.2	0.9	.	.
CN1CCN(CC(O)COc2cccc3ccccc23)CC1 (stereo not drawn)	-0.5	8.8	0.1	9.8	.	.
O=S(=O)(Nc1ccc(Cl)cc1F)c1cnc[nH]1	10.7*	2.7	0.1	-11.4	0.5	12.3
CCOC(=O)CCC(=O)Nc1cccc2c(NC(=O)CCC(=O)OCC)cccc12	2.1	-26.8	-0.1	-9.5	.	.
CCN(CC)c1nc(Nc2ccc(N3CCOCC3)cc2)nc(Nc2cc(OC)c(OC)c(OC)c2)n1	9.3*!	7.9	0.0	-1.7	-0.2	4.9
COC(=O)c1cccc(NC(=O)c2ccc(Cl)c(Cl)c2)c1	1.3	-8.0	-0.1	-70.6	.	.
NC(=O)CSc1cn(CCNC(=O)c2c(F)cccc2F)c2ccccc12	-1.4	10.4	-0.1	2.4	.	.
Cc1cccc(-c2nnc(SCC(=O)Nc3cc(Cl)ccc3O)o2)c1	-3.9	16.6	0.0	-38.7	.	.
CCCCNCCCOc1cc(C)ccc1C	5.0*	2.1	0.1	4.1	0.4	0.7
CC(C)CC(=O)Nc1ccc(Cl)c([N+](=O)[O-])c1	1.5	5.6	0.1	4.0	.	.
SMILES	GPR151 ag	MITF primary	FBW7 activator	TEAD-YAP inh	GPR151 conf act	GPR119 ag
CCCN1C(=O)C[n+]2ccccc2C1C(=O)Nc1ccccc1C (stereo not drawn)	12.5*	2.1	0.5	2.1	1.0	1.9
CCNc1nc(NCCOc2ccccc2)c2ncn(CCN3CCCC3=O)c2n1	2.0	5.9	0.2	0.2	.	.
CN1C(=O)S/C(=C\C=C\c2ccco2)C1=O	1.0	43.9	0.4	-19.8	.	.
O=C(CCCC(=O)N(CC(=O)NC1CCCCC1)CC1CCCO1)Nc1ccccn1 (stereo not drawn)	8.7*	-1.2	0.3	-0.3	1.3	8.0
COCCC(=O)Nc1ccc2c(c1)CN(C(=O)c1ccc(CSC)o1)CC2	9.4*	17.3	0.4	-14.3	0.0	2.2
COc1ccc(Nc2nnc(Cc3ccccc3Cl)c(=O)[nH]2)c(OC)c1	6.4*	-0.8	0.1	5.4	0.5	11.7
O=S(=O)(Nc1ccccc1F)c1cccc(S(=O)(=O)c2ccccc2)c1	5.3*	10.9	-0.1	3.3	0.3	5.5
Cc1nn(C)cc1CNC(=O)c1cc(-c2ccccc2)nc2ccccc12	0.8	17.1	0.4	16.6	.	.
CCCSc1ncccc1C(=O)Nc1c(C)noc1C	7.4*	4.5	-0.2	-2.2	-0.3	-6.2
COC(=O)c1ccc(/C=C/C(=O)c2ccc(OC)c(OC)c2)cc1	-0.3	-1.5	-0.2	-8.4	.	.
O=C(Nc1ccc(S(=O)(=O)Nc2nccs2)cc1)C(c1ccccc1)c1ccccc1	5.5*	8.5	0.1	0.4	0.2	0.0
CCOc1ccc(/C=C2/N=C(c3cncc(Br)c3)OC2=O)cc1	5.0*	17.6	-0.1	3.9	-0.4	-10.8
CCOC(=O)CCCN(Cc1ccc(Cl)cc1Cl)S(=O)(=O)c1ccc(F)c(C)c1	5.0*	15.2	0.5	11.6	0.0	-14.3
COc1ccccc1/C=C/C(=O)OCC(=O)NC(=O)NC12CC3CC(CC(C3)C1)C2	5.5*	16.4	0.1	0.8	0.9	4.0
O=C1CCCN1CCn1cnc2c(Nc3ccc(N4CCOCC4)cc3)nc(N3CCCC3CO)nc21 (stereo not drawn)	-1.4	13.3	-0.1	-13.8	.	.
COc1cccc(S(=O)(=O)N2CCC(c3nc(-c4cccs4)no3)CC2)c1	8.3*	17.0	0.5	-5.4	0.4	3.7
CC(=O)c1ccc(NC(=O)CSc2ccc(C)cc2)cc1	5.5*	11.7	0.1	-39.4	0.7	4.0
COc1cc(Br)c(C2CC(=O)Nc3ccc4ccccc4c32)cc1OC (stereo not drawn)	-0.2	15.3	0.1	1.1	.	.
c1ccc2c(c1)NC1(CCN(CCN3CCOCC3)CC1)c1cccn1-2	-0.2	7.4	0.0	3.6	.	.
CCOc1ccc(-n2nnnc2SCC(=O)N2CCOCC2)cc1	5.3*	-13.9	-0.1	3.4	0.0	5.6

Screening data as filed in PubChem.
